Screening data deposited in PubChem BioAssay by National Center for Advancing Translational Sciences (NCATS).
This is a sample that favours compounds with a hit; in the whole collection about 8% have one here.
HT1080 IDH1KD tx = toxicity to HT-1080 IDH1 knockdown cells (counter line); HT-1080 IDH1 knockdown viability, ATP luminescence, 48 h; hit rate 2% among 360,000; Potency, µM (top dose mostly 46.1 µM), for inactives: at the highest dose activity, negative = toxicity, hits mostly cytotoxic;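 also: 0% = DMSO wells and -100% = cell-free medium wells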
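HT-1080-IDH1KD cells (IDH1 knocked down), 750/well in RPMI with 5% FBS, treated with compound 48 h at 37 degrees C. Viability by CellTiter-Glo luminescence, normalised to DMSO and no-cell wells; concentration-response curves classed.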
HT1080-NT tox = kills 2HG-producing HT-1080-NT fibrosarcoma cells; Potency, µM (series often up to 46.1 µM), without a hit: at the highest dose activity, negative = less viability, actives largely listed as cytotoxic; HT-1080-NT fibrosarcoma viability, CellTiter-Glo ATP luminescence, 48 h; hit rate 1.6% among 360,000; AID 686970;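 also: NT is the 2HG producing partner of a matched IDH1 knockdown line; 0% = DMSO-treated cells and -100% = media-only wells without cells; nearly all actives have a fitted effect of over 55% in size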
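HT-1080-NT; 750 cells/well; 5% FBS RPMI; 48 h compound, 37 degrees C; CellTiter-Glo luminescence; curve fitting and curve-class assignment.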
KB-3-1 cytotox = kills parental KB-3-1 adenocarcinoma cells; KB-3-1 viability, CellTiter-Glo ATP luminescence, 72 h; Potency, µM (titrated, usually from 46.1 µM), hits mostly cytotoxic; hit rate 1.4% among 400,000; AID 1347075; also: % is scaled to controls: 0 for no effect and ±100 for the full control effect; nearly all actives have a fitted effect of over 60% in size
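KB-3-1 parental drug-naive adenocarcinoma cells in DMEM/10% FBS, incubated 72 h at 37 C with pin-transferred compounds across a concentration series. Viability by CellTiter-Glo luminescence; concentration-response curves fitted after normalization.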
MCF10A rereplic = induces DNA re-replication in MCF 10a normal breast cells; MCF 10A DNA re-replication, Hoechst nuclear intensity, 48 h; hit rate 2.9% among 350,000; Potency, µM (highest dose often 46.1 µM), for the others: at the top dose activity, positive = re-replication, hits mostly activators; also: % of control where 0% means no effect; nearly all actives have a fitted effect of over 50% in size
SW480 rerep = DNA re-replication induction in SW480 cells | Potency, µM (titrated, usually from 46.1 µM), without a hit: top-dose re-replication activation, actives largely listed as activators | AID 624297 | hit rate 1.8% among 340,000 | SW480 DNA re-replication, Hoechst DNA content imaging, 48 h; also: % of control where 0% means no effect; nearly all actives have a fitted effect of over 55% in size
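Compounds, transferred as 23 nL by pin tool, were incubated with cells for 48 hr; DNA content per nucleus was then quantified by Hoechst staining and fluorescence plate imaging.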
KB-V1 cytotox = kills drug-selected multidrug resistant KB-V1 cells; Potency, µM (titrated, usually from 46.1 µM), hits mostly cytotoxic; KB-V1 MDR cells viability, CellTiter-Glo, 72 h; hit rate 3.4% among 400,000; also: % is scaled to controls: 0 for no effect and ±100 for the full control effect; nearly all actives have a fitted effect of over 60% in size
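KB-V1 cells (P-gp-expressing MDR subline of KB-3-1) in phenol-red-free DMEM with 10% FBS were exposed to library compounds over a concentration series for 72 h at 37 degrees C. Viability read by CellTiter-Glo luminescence; concentration-effect curves fitted after normalization.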
An asterisk follows results filed as active; ! = not active in a repeat. Calls follow the shape of the dose curve; as a rule, active = well fitted curve in the direction sought with a large enough effect; inconclusive = small, poorly fitted or top-dose-only effect, or another doubt; inactive = no such curve, though single readings can be large; an effect the other way counts as inactive or inconclusive. Potency is read from the fitted curve at half-maximal effect.

How did COc1ccc(C(=O)CC2(O)C(=O)N(CCc3ccccc3)c3ccc(Br)cc32)cc1OC (stereo not given) do in these assays?
KB-3-1 cytotox: inactive; KB-V1 cytotox: inactive

What do the screens show for `Cc1ccc(NC(=O)N2CC3CCCN3c3ccccc32)c(C)c1` (stereo not given)?
KB-3-1 cytotox: inactive; KB-V1 cytotox: inactive

Results for NS(=O)(=O)c1ccc(CCNc2nc3c(-c4cccc(F)c4)nnn3c3ccc(Cl)cc23)cc1 ?
KB-3-1 cytotox: inconclusive; KB-V1 cytotox: inactive

Results for COc1cc(C2C3=C(COC3=O)Oc3cc4c(cc32)OCO4)cc(OC)c1OC(C)=O (stereo not given) ?
HT1080 IDH1KD tx: inconclusive; HT1080-NT tox: inconclusive; KB-3-1 cytotox: 0.23µM*; MCF10A rereplic: inconclusive; SW480 rerep: 0.13µM*; KB-V1 cytotox: 0.65µM*

Results for CCOc1ccc2[nH]c3c(N4CCN(C(=O)c5ccco5)CC4)ncnc3c2c1 ?
HT1080 IDH1KD tx: inconclusive; HT1080-NT tox: inconclusive; KB-3-1 cytotox: inactive; MCF10A rereplic: inconclusive; SW480 rerep: inconclusive; KB-V1 cytotox: inactive

What do the screens show for `CN1CCN(c2nc(-c3cccnc3)nc3ccccc23)CC1`?
HT1080 IDH1KD tx: inconclusive; HT1080-NT tox: inconclusive; KB-3-1 cytotox: inactive; MCF10A rereplic: 26%; SW480 rerep: inconclusive; KB-V1 cytotox: inactive

What do the screens show for `Cc1cccc(N2CCN(C(=O)c3cccn4c(=O)c5cc(Cl)ccc5nc34)CC2C)c1` (stereo not given)?
KB-3-1 cytotox: inactive; KB-V1 cytotox: inactive

How did CCC(C)Sc1cccc(-c2nc3ccc(C)cn3c2NCc2ccccc2)c1 (stereo not given) do in these assays?
HT1080 IDH1KD tx: inconclusive; HT1080-NT tox: inconclusive; KB-3-1 cytotox: inconclusive; MCF10A rereplic: 12µM*; SW480 rerep: inconclusive; KB-V1 cytotox: 18µM*!

Results for Cc1ccc(C(=O)N/N=C/c2c(O)ccc3ccccc23)cn1 ?
HT1080 IDH1KD tx: inconclusive; HT1080-NT tox: inconclusive; KB-3-1 cytotox: inactive; MCF10A rereplic: 24%; SW480 rerep: 25%; KB-V1 cytotox: inactive

Results for CCCCn1cnc2c(SCc3ccc(Br)cc3)nc(N)nc21 ?
HT1080 IDH1KD tx: 16µM*; HT1080-NT tox: 15µM*; KB-3-1 cytotox: inactive; MCF10A rereplic: inconclusive; SW480 rerep: 1%; KB-V1 cytotox: inactive

How did O=C(Nc1cccc(Oc2ccccc2)c1)C1Cc2c(-c3cccc(F)c3)ccnc2O1 (stereo not given) do in these assays?
HT1080 IDH1KD tx: -17%; HT1080-NT tox: -3%; KB-3-1 cytotox: inactive; KB-V1 cytotox: inactive

What do the screens show for `COc1ccc(OCC(O)Cn2c(Nc3cccc(C)c3)nc3c2c(=O)n(C)c(=O)n3C)cc1` (stereo not given)?
HT1080 IDH1KD tx: 7%; HT1080-NT tox: 5%; KB-3-1 cytotox: inactive; MCF10A rereplic: 8%; SW480 rerep: -5%; KB-V1 cytotox: inactive

Results for CC(OC(=O)C1CCCCC1)c1nc2ccccc2[nH]1 (stereo not given) ?
HT1080 IDH1KD tx: 4%; HT1080-NT tox: -1%; KB-3-1 cytotox: inactive; MCF10A rereplic: -1%; SW480 rerep: -8%; KB-V1 cytotox: 21µM*

What do the screens show for `Oc1cccc(/C=N/NC(=S)Nc2cccnc2)c1O`?
HT1080 IDH1KD tx: inconclusive; HT1080-NT tox: inconclusive; KB-3-1 cytotox: 10µM*; MCF10A rereplic: inconclusive; SW480 rerep: inconclusive; KB-V1 cytotox: inactive

How did CC(Sc1nc2cc([N+](=O)[O-])ccc2n1-c1ccc(F)cc1)C(=O)NCc1ccc2c(c1)OCO2 (stereo not given) do in these assays?
HT1080 IDH1KD tx: -12%; HT1080-NT tox: -2%; KB-3-1 cytotox: inactive; MCF10A rereplic: 14%; SW480 rerep: 3%; KB-V1 cytotox: 5.8µM*

How did CCCOc1ccc(-c2nc(N3CCCCC3)c3ccccc3n2)cc1 do in these assays?
KB-3-1 cytotox: inactive; KB-V1 cytotox: inactive

Results for CC1=C(C(=O)Nc2cccc(C(F)(F)F)c2)C(c2ccccc2)n2ncnc2N1 (stereo not given) ?
KB-3-1 cytotox: inactive; KB-V1 cytotox: inconclusive

What do the screens show for `c1ccc2c(c1)CCc1c(-c3ccncc3)n[nH]c1-2`?
HT1080 IDH1KD tx: 0%; HT1080-NT tox: 6%; KB-3-1 cytotox: 13µM*; MCF10A rereplic: 17%; SW480 rerep: -13%; KB-V1 cytotox: 15µM*

What do the screens show for `C=C(C)COc1ccc(-c2ncncc2-c2ccc(Cl)cc2)c(O)c1`?
HT1080 IDH1KD tx: -15%; HT1080-NT tox: -12%; KB-3-1 cytotox: inactive; MCF10A rereplic: 15µM*; SW480 rerep: -4%; KB-V1 cytotox: inactive

What do the screens show for `Cc1ccccc1NC(=O)c1cc(N)ccc1N1CCCCC1`?
HT1080 IDH1KD tx: -18%; HT1080-NT tox: -6%; KB-3-1 cytotox: inactive; MCF10A rereplic: 2%; SW480 rerep: -1%; KB-V1 cytotox: 15µM*

What do the screens show for `CS(=O)(=O)c1ccc(C(=O)OCC(=O)NCc2cccs2)cc1[N+](=O)[O-]`?
HT1080 IDH1KD tx: -26%; HT1080-NT tox: inconclusive; KB-3-1 cytotox: inconclusive; MCF10A rereplic: 4.1µM*; SW480 rerep: 9.2µM*; KB-V1 cytotox: inconclusive

What do the screens show for `COc1nn(-c2ccccc2)c(=O)c(Cl)c1Cl`?
HT1080 IDH1KD tx: 13µM*; HT1080-NT tox: 12µM*; KB-3-1 cytotox: inconclusive; MCF10A rereplic: 3.7µM*; SW480 rerep: 2.9µM*; KB-V1 cytotox: inactive

What do the screens show for `CC(=O)C1=NN(c2ccccc2)C(c2cccs2)N1c1ccc(N(C)C)cc1` (stereo not given)?
HT1080 IDH1KD tx: 2.5µM*; HT1080-NT tox: 7.1µM*; KB-3-1 cytotox: inconclusive; MCF10A rereplic: inconclusive; SW480 rerep: inconclusive; KB-V1 cytotox: inactive

Results for O=C(/C=C/c1ccc2c(c1)OCO2)Nc1nc(-c2ccccc2)cs1 ?
HT1080 IDH1KD tx: inconclusive; HT1080-NT tox: -1%; KB-3-1 cytotox: 7.3µM*; MCF10A rereplic: inconclusive; SW480 rerep: -2%; KB-V1 cytotox: inconclusive

How did CCn1c(SCC(=O)NCc2ccccc2)nc2nc3c(cc2c1=O)CCCC3 do in these assays?
HT1080 IDH1KD tx: -15%; HT1080-NT tox: -12%; KB-3-1 cytotox: inactive; MCF10A rereplic: 10%; SW480 rerep: 0%; KB-V1 cytotox: inactive

How did O=C(CNC(=O)c1ccc(F)cc1)OCc1cc(=O)n2ccsc2n1 do in these assays?
KB-3-1 cytotox: inactive; KB-V1 cytotox: inactive

How did O=C(c1ccc([N+](=O)[O-])o1)N1CCN(c2nc3c(Cl)cccc3s2)CC1 do in these assays?
HT1080 IDH1KD tx: -10%; HT1080-NT tox: -1%; KB-3-1 cytotox: inconclusive; MCF10A rereplic: 7.3µM*; SW480 rerep: inconclusive; KB-V1 cytotox: inconclusive
